A short description of assay [1]: qHTS of pediatric cancer cell lines to identify multiple opportunities for drug repurposing: Primary screen for TC32 cells (AID 1347089). Also: nearly all actives have a fitted effect of over 60% in size. Summed up:
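TC32 cells, 500-1,000/well in growth medium, compound-treated 48 h at 37 °C; viability from CellTiter-Glo luminescence. Primary screen: MIPE 11-point (0.78 nM–46 µM final), NPC 8-point (0.59 nM–46 µM final); confirmatory at 11-point dilutions.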
On the technique in general: Quantitative high-throughput screening tests each substance at several concentrations.

The nature of assay [2]: qHTS of pediatric cancer cell lines to identify multiple opportunities for drug repurposing: Primary screen for DAOY cells (AID 1347090). Also: series mostly up to about 46 µM; nearly all actives have a fitted effect of over 55% in size. Put shortly:
(§1)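 Cell viability, CellTiter-Glo luminescence; 500-1,000 cells/well, 8- or 11-point titration, 48 h compound exposure at 37 degrees C, 5% CO2. Controls: DMSO neutral, bortezomib 2.3 µM final as positive.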

A short description of assay [3]: qHTS of pediatric cancer cell lines to identify multiple opportunities for drug repurposing: Primary screen for SJ-GBM2 cells (AID 1347091). Put shortly: as §1
Assay [4] is described as follows: qHTS of pediatric cancer cell lines to identify multiple opportunities for drug repurposing: Primary screen for A673 cells (AID 1347092). Also: nearly all actives have a fitted effect of over 45% in size. Put shortly: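 A673 cells (500-1,000 cells/well) were treated 48 hours at 37 degrees C with compounds at 11-point (0.78 nM to 46 µM) or 8-point (0.59 nM to 46 µM) dilutions. Viability read by CellTiter-Glo luminescence; concentration-response curves fitted.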

Assay [5] can be described thus: qHTS of pediatric cancer cell lines to identify multiple opportunities for drug repurposing: Primary screen for BT-37 cells (AID 1347094). Also: series mostly up to about 57 µM. Put shortly:
(§2)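 Cells plated at 500-1,000/well in growth medium, compounds added after 5 h. MIPE tested at 11 points (from 0.78 nM), NPC at 8 points (from 0.59 nM). CellTiter-Glo luminescence after 48 h; concentration-response curves from primary screen.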

A short description of assay [6]: qHTS of pediatric cancer cell lines to identify multiple opportunities for drug repurposing: Primary screen for NB-EBc1 cells (AID 1347095). Summed up: as §2
The nature of assay [7]: qHTS of pediatric cancer cell lines to identify multiple opportunities for drug repurposing: Primary screen for U-2 OS cells (AID 1347096). Also: nearly all actives have a fitted effect of over 50% in size. Summed up:
(§3)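 Cells (500-1,000/well) rested 5 h, then received compounds for 48 h; metabolically active cells were measured by CellTiter-Glo luminescence. Final concentrations spanned up to 46 µM (MIPE, 11-point) or 0.59 nM-46 µM (NPC, 8-point) in primary screens, 11-point in follow-ups.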

A short description of assay [8]: qHTS of pediatric cancer cell lines to identify multiple opportunities for drug repurposing: Primary screen for SK-N-SH cells (AID 1347098). Also: nearly all actives have a fitted effect of over 65% in size. Put shortly:
as §3

Assay [9] in a line: qHTS of pediatric cancer cell lines to identify multiple opportunities for drug repurposing: Primary screen for NB1643 cells (AID 1347099). Also: nearly all actives have a fitted effect of over 50% in size. Put shortly:
as §2

Assay [10] is described as follows: qHTS of pediatric cancer cell lines to identify multiple opportunities for drug repurposing: Primary screen for LAN-5 cells (AID 1347100). Summed up:
as §3

The nature of assay [11]: qHTS of pediatric cancer cell lines to identify multiple opportunities for drug repurposing: Primary screen for Rh18 cells (AID 1347102). Also: nearly all actives have a fitted effect of over 65% in size. Put shortly: as §3
The nature of assay [12]: qHTS of pediatric cancer cell lines to identify multiple opportunities for drug repurposing: Primary screen for OHS-50 cells (AID 1347103). Also: nearly all actives have a fitted effect of over 40% in size. Also: potency is read from the fitted curve at half-maximal effect. Summed up:
as §3

A short description of assay [13]: qHTS of pediatric cancer cell lines to identify multiple opportunities for drug repurposing: Primary screen for RD cells (AID 1347104). Also: nearly all actives have a fitted effect of over 55% in size. Put shortly:
as §2

Assay [14] in a line: qHTS of pediatric cancer cell lines to identify multiple opportunities for drug repurposing: Primary screen for Saos-2 cells (AID 1347097). Also: nearly all actives have a fitted effect of over 40% in size. Put shortly:
as §2

A short description of assay [15]: qHTS of pediatric cancer cell lines to identify multiple opportunities for drug repurposing: Primary screen for BT-12 cells (AID 1347101). Also: nearly all actives have a fitted effect of over 25% in size. Summed up:
as §3

The nature of assay [16]: qHTS of pediatric cancer cell lines to identify multiple opportunities for drug repurposing: Primary screen for SK-N-MC cells (AID 1347093). Also: series mostly up to about 46 µM. Summed up: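 Metabolically active cells were quantified by ATP-dependent luminescence (CellTiter-Glo, 15 min at room temperature) following 48 h treatment. Cells had been plated at 500-1,000 per well and settled for 5 h beforehand.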

Records with an inconclusive call do not appear. The source made the active and inactive calls. Calls follow the shape of the dose curve; as a rule, active = well fitted curve in the direction sought with a large enough effect; inconclusive = small, poorly fitted or top-dose-only effect, or another doubt; inactive = no such curve, though single readings can be large; an effect the other way counts as inactive or inconclusive.

This passage reports Potency results from PubChem BioAssay (NCATS).

As for `CCC1Nc2cc(Cl)c(S(N)(=O)=O)cc2S(=O)(=O)N1` (configuration not stated), the Potency result in assay [1], in [2], in assay [3], in assay [4], in assay [5] and in [6] was “inactive” in each case. Also, the Potency entry in [7], in assay [8], in assay [9], in assay [10], in [11] and in assay [12] was “inactive” throughout. For the same compound, in assay [13], the Potency result was “inactive”.
`CCCCC(CC)CN1CN(CC(CC)CCCC)CC(C)(N)C1` (configuration not stated): the Potency entry in [1], in assay [2], in assay [3], in assay [4], in assay [5] and in [6] was “inactive” each time. In addition, the Potency result in assay [7], in [8], in [9], in [10], in [11] and in assay [13] was “inactive” throughout.
Regarding `COc1ccc(CCN(C)CCCN2CCc3cc(OC)c(OC)cc3CC2=O)cc1OC`, the Potency result in [1], in assay [2], in [3], in [4], in assay [5] and in assay [6] was “inactive” each time. The Potency result in assay [7], in assay [14], in assay [8], in [9], in [10] and in assay [11] was “inactive” in each case. In addition, the Potency result in assay [12] and in assay [13] was “inactive” in each case.
Take `COc1ccc(CN(CCN(C)C)c2ncccn2)cc1`: the Potency entry in assay [1], in assay [2], in [3], in assay [4], in assay [5] and in assay [6] was “inactive” each time. Moreover, the Potency entry in [7], in assay [14], in assay [8], in [10], in assay [11] and in assay [12] was “inactive” in each case. Moreover, in assay [13], the Potency entry is “inactive”.
Regarding `N[C@H](C(=O)O)[C@@H](O)c1ccc(O)c(O)c1`, the Potency result in assay [1], in assay [2], in assay [3], in assay [4], in assay [5] and in [6] was “inactive” in each case. The Potency entry in assay [7], in [14], in assay [9], in [15], in [11] and in assay [12] was “inactive” throughout. The Potency entry in assay [13] was “inactive”.
Consider `CN(C)CCC[C@@]1(c2ccc(F)cc2)OCc2cc(C#N)ccc21`, for which the Potency entry in assay [1], in [2], in [3], in [4], in assay [5] and in [6] was “inactive” each time. In addition, the Potency entry in assay [7], in [14], in assay [9], in [10], in [15] and in assay [11] was “inactive” each time. Besides, the Potency entry in assay [12] is “inactive”.
`Cc1cc(CC(=O)O)c(C)n1-c1ccc(Cl)cc1`: the Potency result in [1], in [2], in assay [3], in assay [4], in [5] and in assay [6] was “inactive” each time. Also, the Potency entry in assay [7], in assay [8], in assay [15], in assay [11], in assay [12] and in [13] was “inactive” in each case.
As for `CC(C)Cn1cnc2c1c(=O)n(C)c(=O)n2C`, the Potency result in [1], in assay [2], in assay [3], in assay [4], in assay [5] and in assay [6] was “inactive” throughout. For the same compound, the Potency result in assay [7], in [14], in assay [8], in [9], in [10] and in [15] was “inactive” each time. For the same compound, the Potency entry in [11], in assay [12] and in assay [13] was “inactive” throughout.
As to `CN1CCN(c2c(F)cc3c(=O)c(C(=O)O)cn4c3c2SCC4)CC1`, the Potency result in [1], in [2], in assay [4], in assay [16], in [5] and in assay [6] was “inactive” throughout. Moreover, the Potency entry in assay [7], in assay [14], in [8], in assay [9], in assay [10] and in [11] was “inactive” each time. In addition, the Potency result in [12] and in [13] was “inactive” throughout.
As for `O=C(CN1CCN(Cc2ccc3c(c2)OCO3)CC1)N1c2ccccc2Sc2ccccc21`, the Potency result in assay [1], in assay [2], in assay [4], in assay [16], in [5] and in [6] was “inactive” throughout. The Potency entry in assay [7], in [14], in [8], in [9], in assay [10] and in assay [15] was “inactive” throughout. In addition, the Potency entry in [11] and in assay [13] was “inactive” in each case.
Take `CCC1NC(=O)c2cc(S(N)(=O)=O)c(Cl)cc2N1` (configuration not stated): the Potency result in [1], in [2], in [4], in assay [16], in assay [5] and in [6] was “inactive” in each case. For the same compound, the Potency entry in [7], in assay [14], in assay [8], in assay [9], in assay [10] and in assay [15] was “inactive” throughout. The Potency result in assay [11] and in assay [13] was “inactive” each time.
For `Cc1cn([C@H]2C[C@H](F)[C@@H](CO)O2)c(=O)[nH]c1=O`, the Potency result in assay [1], in assay [2], in assay [3], in assay [4], in assay [7] and in assay [14] was “inactive” in each case. Further, the Potency entry in assay [8], in assay [9], in [10], in assay [15], in assay [11] and in assay [13] was “inactive” in each case.
For `NC1CCN(c2nc3c(cc2F)c(=O)c(C(=O)O)cn3-c2ccc(F)cc2F)C1` (configuration not stated), the Potency result in [1], in assay [2], in assay [3], in [16], in assay [5] and in [6] was “inactive” each time. Besides, the Potency result in assay [7], in assay [14], in assay [8], in [10], in assay [11] and in [12] was “inactive” throughout. Further, the Potency result in [13] was “inactive”.
In the case of `Nc1ccc(S(=O)(=O)NCc2ccccc2)cc1`, the Potency result in assay [1], in assay [2], in [4], in assay [16], in [5] and in assay [6] was “inactive” each time. Further, the Potency result in assay [7], in assay [14], in assay [8], in [9], in assay [10] and in assay [15] was “inactive” throughout. Further, the Potency result in assay [11] and in [13] was “inactive” each time.
In the case of `C[C@H]1[C@H]2CC[C@H]3[C@@H]4CC=C5C[C@@H](N(C)C)CC[C@]5(C)[C@H]4CC[C@]23CN1C`, the Potency entry in assay [1], in [2], in assay [3], in [6], in assay [7] and in assay [8] was “inactive” each time. Also, the Potency entry in [9], in [10], in assay [15] and in assay [11] was “inactive” in each case.
As to `Cc1cc2c(OCC(CNC(C)(C)C)OC(=O)c3ccccc3)cccc2[nH]1` (configuration not stated), the Potency entry in [1], in assay [2], in assay [3], in [4], in assay [6] and in assay [7] was “inactive” throughout. In addition, the Potency entry in assay [14], in [8], in assay [10], in assay [15], in assay [11] and in assay [12] was “inactive” throughout. For the same compound, the Potency entry in assay [13] was “inactive”.
As to `CCOC(=O)c1c(N)sc2c1CCN(Cc1ccccc1)C2`, the Potency result in [1], in assay [2], in [3], in assay [6], in assay [7] and in assay [14] was “inactive” throughout. In addition, the Potency result in [11] is “inactive”. In assay [12], the Potency was 17.4 µM (active).
